Rows were chosen to be rich in hits. Some 1.4% of all compounds tested hit in one or more screens of this group.
EPAC1 ag – activates human EPAC1 exchange factor; O95398; EPAC1 agonist qHTS, biochemical assay; response scale: 100% = response to 6.5 mM cAMP; Potency, µM (titrated, usually from 154 µM), for the others: top-dose activation, usual class: activators; actives 0.073% (n = 360,000); AID 720707; further: nearly all actives have a fitted effect of over 60% in size
Target sequence (O95398 whole entry, looked up): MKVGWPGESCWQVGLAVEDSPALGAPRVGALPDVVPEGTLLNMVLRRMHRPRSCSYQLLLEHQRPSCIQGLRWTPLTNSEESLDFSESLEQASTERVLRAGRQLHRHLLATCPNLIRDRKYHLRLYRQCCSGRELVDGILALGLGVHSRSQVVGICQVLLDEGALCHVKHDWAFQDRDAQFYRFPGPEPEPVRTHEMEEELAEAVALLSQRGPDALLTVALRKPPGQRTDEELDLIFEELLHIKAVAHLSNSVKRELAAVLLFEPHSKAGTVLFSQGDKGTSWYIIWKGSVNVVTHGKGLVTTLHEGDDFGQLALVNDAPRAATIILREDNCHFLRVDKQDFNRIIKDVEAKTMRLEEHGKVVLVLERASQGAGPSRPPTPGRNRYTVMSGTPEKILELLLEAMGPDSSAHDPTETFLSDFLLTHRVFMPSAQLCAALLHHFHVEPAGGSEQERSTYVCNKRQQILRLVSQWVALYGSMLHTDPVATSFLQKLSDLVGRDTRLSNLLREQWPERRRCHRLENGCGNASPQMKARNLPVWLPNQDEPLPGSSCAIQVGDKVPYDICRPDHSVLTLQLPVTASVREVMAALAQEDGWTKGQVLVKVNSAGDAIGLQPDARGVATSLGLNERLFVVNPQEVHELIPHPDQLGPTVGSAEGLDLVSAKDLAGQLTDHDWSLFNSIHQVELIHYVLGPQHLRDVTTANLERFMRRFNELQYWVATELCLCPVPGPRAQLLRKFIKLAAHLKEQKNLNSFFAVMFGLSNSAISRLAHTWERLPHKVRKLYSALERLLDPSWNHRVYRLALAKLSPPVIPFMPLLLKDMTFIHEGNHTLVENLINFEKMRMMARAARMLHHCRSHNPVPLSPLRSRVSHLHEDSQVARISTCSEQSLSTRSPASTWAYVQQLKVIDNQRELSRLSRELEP
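Nucleotide exchange assay: 100 nM EPAC1 with 250 nM Rap1B loaded with BODIPY-GDP and 50 uM GDP, room temperature. Fluorescence (480/540 nm) read every 5 min for 30 min; signal change normalized to 6.5 mM cAMP as full agonist.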
BRCA1 expr up – increases BRCA1 expression; Potency, µM (titrated, usually from 46.1 µM), for inactives: top-dose activation, hits mostly activators; actives 1.1% (n = 380,000); AID 624202; MCF7-BRCA1-FFLuc reporter, luminescence, 48 h; response scale: scaled: vehicle 0%, 10 µM genistein 100%; further: nearly all actives have a fitted effect of over 80% in size
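Using MCF7 cells harboring a BRCA1 firefly luciferase reporter, plated 2 h before compound pinning, the screen measured luminescence after 48 h incubation. Responses were normalized to DMSO and 10 microM genistein, then fitted for concentration-effect.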
USP1-UAF1 inh – inhibitors of human USP1/UAF1 deubiquitinase; recombinant USP1/UAF1, Ub-Rhodamine cleavage fluorescence; Potency, µM (doses to about 57.1 µM), inactives show at the highest dose activity change, negative = inhibition, actives largely listed as inhibitors; actives 0.23% (n = 390,000); AID 743255; further: on the % scale 0 is the no-effect control and ±100 the full control effect; nearly all actives have a fitted effect of over 60% in size
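In this screen, compounds sit with the deubiquitinase complex (1nM) for 15 min at room temperature before Ub-Rho is added at 150nM final. Fluorescence rise is then followed for 6 reads every 60 seconds.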
EPAC1 antag – EPAC1 (human) antagonism | O95398 | EPAC1 GEF assay, Rap1b-BODIPY-GDP exchange fluorescence | Potency, µM (top dose mostly 115 µM), inactives show at the top dose activity change, negative = inhibition, usual class: inhibitors | actives 0.14% (n = 360,000);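 further: plate controls were vehicle for no effect and positive control for full effect; nearly all actives have a fitted effect of over 50% in size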
EPAC2 antag – antagonists of human EPAC2. Q8WZA2. EPAC2 GEF exchange of Rap1B-BODIPY-GDP, fluorescence. Potency, µM (top dose mostly 114 µM), without a hit: at the top dose activity, negative = inhibition, most hits filed as inhibitors. actives 0.18% (n = 360,000). AID 720708; further: on the % scale 0 is the no-effect control and ±100 the full control effect; nearly all actives have a fitted effect of over 45% in size
EPAC2 ag – agonists of human EPAC2 (RAPGEF4); Q8WZA2; EPAC2 activation, biochemical qHTS; response scale: 100% = 6.5 mM cAMP response; Potency, µM (doses to about 154 µM), for the others: at the highest dose activation, usual class: activators; actives 0.079% (n = 360,000); AID 720711; further: nearly all actives have a fitted effect of over 50% in size
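In this primary screen, activation is scored as increased exchange of BODIPY-GDP from Rap1B by 100 nM EPAC2, with 50 uM GDP as competitor. Signal is normalized to the 6.5 mM cAMP agonist control.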
* hit, by the source's call; u = inconclusive; x = no result given. The call rests on the fitted dose curve; in most records, active means well fitted curve in the direction sought with a large enough effect; inconclusive means small, poorly fitted or top-dose-only effect, or another doubt; inactive means no such curve, though single readings can be large; an effect the other way counts as inactive or inconclusive. Potency means the concentration at half of the fitted maximal effect.

SMILES	EPAC1 ag	BRCA1 expr up	USP1-UAF1 inh	EPAC1 antag	EPAC2 antag	EPAC2 ag
O=C(COc1ccc(F)c(Cl)c1)c1ccc[nH]1	5%	93%	-11%	-1%	-2%	2%
CN(C)S(=O)(=O)Nc1ccc(-c2cn3ccsc3n2)cc1	x	11µM*	-13%	x	x	x
CCN1C(C(=O)c2ccccc2)=C(OC(=O)c2ccc(Cl)cc2)c2ccccc2S1(=O)=O	x	x	-18%	x	x	x
CCCC1CCc2c(sc(NC(=O)c3cccs3)c2C(N)=O)C1 (stereo not given)	0%	11µM*	-14%	-4%	4%	-5%
N#Cc1nc(-c2ccccc2F)oc1NCCc1ccccc1	0%	u	0%	-8%	-2%	-3%
CCOC(=O)CC(NC(=O)c1cc2cccc(OC)c2oc1=O)c1ccc(OC)cc1 (stereo not given)	8%	13µM*	-26%	-3%	-2%	5%
N#Cc1c(-c2ccccc2)nc(SCC(=O)Nc2ccccc2)[nH]c1=O	-7%	-15%	-10%	-27%	-6%	-11%
CC1CCc2c(C(=O)Nc3nccs3)csc2C1 (stereo not given)	0%	13µM*	-18%	10%	15%	-5%
Cc1ccc(F)cc1NC(=O)CCC(=O)c1cccs1	-2%	-4%	-11%	0%	6%	-12%
COc1ccccc1C(=O)COC(=O)c1ccccc1O	9%	-30%	-12%	-1%	-1%	7%
N#CC1=C(N)SC(N)=C(C#N)C1c1cccc(Oc2ccccc2)c1	17%	-13%	-3%	-8%	50µM*	6%
Clc1ccccc1-c1cc2nc(NCCCn3ccnc3)ccn2n1	-3%	10µM*	x	-13%	-6%	2%
Cc1ccsc1C(=O)NNC(=O)c1ccncc1	-34%	23%	-2%	-23%	-6%	-5%
CC(=O)N1CCn2c3c(c4cc(C)ccc42)CCCC31 (stereo not given)	-7%	-53%	-4%	3%	-5%	-7%
COC(=O)c1cc(-c2ccc(Br)cc2)on1	-3%	-6%	5%	0%	10%	6%
CC(=O)N1CCn2c3c(c(=O)c4cc(C)ccc42)CCC31 (stereo not given)	12%	-14%	32µM*	-24%	11%	10%
O=C(COC(=O)/C=C/c1ccccc1)Nc1ccc(Cl)cn1	-2%	-5%	-16%	15%	10%	4%
CC(C)(C)C(=O)CSc1n[nH]c(-c2ccccc2)n1	x	7.9µM*	x	x	x	x
CCCCCCc1cc2cc(S(=O)(=O)c3ccc(Cl)cc3)c(=O)oc2cc1O	0%	-15%	u	4%	-14%	-1%
Cc1cccc(-c2nsc(SCC(=O)N3CCCC3)n2)c1	-2%	u	-14%	5%	3%	1%
COc1cccc(COc2ccc3c(C)cc(=O)oc3c2)c1	-4%	2.8µM*	-16%	-10%	0%	10%
O=Cc1cccc(Oc2ncccn2)c1	2%	0%	-16%	10%	-2%	-4%
CCC(=O)C1CCCN(C(=O)CCc2nnc(-c3ccc(C(C)=O)s3)o2)C1 (stereo not given)	-6%	13µM*	-29%	1%	7%	-4%
CCOc1ccc(C2C(=O)N(C3CCCCC3)CC(=O)N2C2CCCC2)cc1OC (stereo not given)	x	x	-3%	x	x	x
CC(=O)Nc1cccc(C(=O)N/N=C/c2c[nH]c3ccccc23)c1	-3%	-8%	-13%	-8%	11%	7%
SMILES	EPAC1 ag	BRCA1 expr up	USP1-UAF1 inh	EPAC1 antag	EPAC2 antag	EPAC2 ag
CCc1ccc2oc(-c3cccc(NC(=O)c4ccc(N5CCC(C)CC5)c([N+](=O)[O-])c4)c3)nc2c1	x	x	-6%	x	x	x
O=C(Nc1cc(Br)c(O)c(Br)c1)c1cccc(NC(=O)c2ccco2)c1	-3%	-13%	-18%	u	24%	17%
COCCCNC(=O)C1CCN(C(=O)c2oc3cc4sc(N(C)C)nc4cc3c2C)CC1	3%	11µM*	-12%	13%	5%	-5%
CCOC(=O)c1sc(NC(=O)CN2C(=O)NC3(CC(C)CC(C)(C)C3)C2=O)cc1C (stereo not given)	u	-84%	-13%	u	-13%	0%
CC1CCCN(c2ncnc3c2nc2n3CCCCC2)C1 (stereo not given)	x	11µM*	-20%	x	x	x
Cc1ccc(N2C(=O)c3ccccc3NC2c2ccccc2O)cc1 (stereo not given)	-8%	1.6µM*	-19%	6%	8%	1%
CCOC(=O)c1ccc(NC(=S)Nc2ccc(C)cc2)cc1	2%	13µM*	-6%	-23%	-7%	-4%
COC(=O)c1ccc(OCC(=O)c2cccc(OC)c2)cc1	-13%	2µM*	-11%	-2%	11%	-1%
Cc1ccc(S(=O)(=O)N(C)C[C@@H]2Oc3ccc(NC(=O)Nc4cccc5ccccc45)cc3C(=O)N([C@H](C)CO)C[C@H]2C)cc1	-10%	-18%	-35%	-21%	5%	-1%
COc1cc([N+](=O)[O-])ccc1-c1ccc(/C=N\n2cnnc2)o1	22%	-3%	-1%	-7%	9%	9%
Cc1ccc2c(CNCc3ccco3)cc(=O)oc2c1	0%	7.9µM*	-21%	9%	15%	3%
Cc1cccc(NC(=O)c2ccc(OCC3CCCO3)cc2)c1C (stereo not given)	-8%	14µM*	-15%	0%	13%	2%
O=C1OC(c2ccc3ccccc3c2O)(c2ccc3ccccc3c2O)c2ccccc21	-10%	-54%	u	56µM*	10%	6%
CCOC(=O)c1ccc(N/C=C/C(=O)c2ccccc2)cc1	13%	13µM*	-6%	-18%	-5%	4%
COc1ccc(OCC(=O)Nc2nc3c(s2)CCCC3)cc1	9%	60%	-24%	-5%	4%	18%
O=[N+]([O-])c1ccccc1OCCCn1cnc2ccccc21	2%	2µM*	-4%	0%	3%	-8%
COc1ccc(CNc2nc(-c3ccccc3)nn2C(=O)c2ccc([N+](=O)[O-])cc2)cc1	6%	11µM*	-14%	-23%	1%	3%
CN(Cc1ccc(F)cc1)C(=O)c1cccc(OCc2ccccc2)c1	7%	-18%	-8%	-6%	50µM*	17%
COC(=O)Cc1c(C)c2cc(Cl)c(OC(=O)c3ccco3)cc2oc1=O	-4%	2%	-28%	10%	8%	-2%
CCOc1ccc(C(=O)Nc2cccc(-c3ccc(N4CCOCC4)nn3)c2)cc1OCC	-7%	11µM*	-19%	-5%	3%	-12%
CC(=O)c1ccc2c(c1)C1C=CCC1C(C(=O)O)N2 (stereo not given)	0%	-26%	32µM*	50µM*	4%	3%

Compound activity as filed in PubChem.
